Results from PubChem BioAssay (NCI).
The panel holds about 83,000 compounds, 20% with a hit somewhere; the sample as a whole holds those more often.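 Treatment: one concentration, 48 hours, 96-well format. Scoring: percent growth, with anything below 10 considered active.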 Calls of active or inactive are those of the source.

These compounds were tested on NCI-H23 lung (assay: NCI-60 one-dose screen, 48 h (100 = growth as untreated, 0 = no growth, -100 = all killed)). Details: 10 µM unless noted.
In the case of `CC1=C(C(=O)OC(C)C)C(c2cccc(O)c2)NC(=S)N1` (stereo not drawn), the growth is reported as 106% (inactive). In the case of `N/N=C(\N)c1c(N)nc(=S)[nH]c1-c1ccc(Cl)cc1Cl`, the growth is reported as 103% (inactive). With `COc1ccc2[nH]cc(-c3nnc(N)nc3-c3c[nH]c4ncc(Br)cc34)c2c1` the growth was 92.2% (inactive). For `COc1cc(C2CC(c3cc(OC)c(OC)c(OC)c3)=NN2c2ccccc2)ccc1OCc1ccc(C)cc1` (stereo not drawn), the growth was 101% (inactive). `O=C(N/N=C/c1ccc(-c2ccc(O)cc2)o1)c1[nH]c2ccc(Br)cc2c1-c1ccccc1` was tested, and the growth was 5.82% (active).

Each compound was assayed on NCI-H226 lung in the same assay as above. Details: 10 µM unless noted.
With `C=C1CCC2C3(C)COC(c4cc(F)cc(F)c4)OC3CCC2(C)C1CC(O)C1=CCOC1=O` (stereo not drawn) the growth was 92.1% (inactive). For `CC(=O)Nc1ccc(C(=O)NC(=S)Nc2ccc(S(N)(=O)=O)cc2)cc1`, the growth was 81.9% (inactive). `COc1cc(C2CC(c3cc(OC)c(OC)c(OC)c3)=Nc3c(N)nc(N)nc3N2)ccc1Oc1nc(NCCO)nc(N2CCOCC2)n1` (stereo not drawn) was tested, and the growth was 84.2% (inactive). `CC1=C(C(=O)c2ccccc2)C(c2cccc(Cl)c2Cl)n2c(nc3ccccc32)N1` (stereo not drawn) was tested, and the growth was 7.18% (active). In the case of `CN1CCc2c(sc3ncnc(N/N=C/c4ccc(Cl)cc4Cl)c23)C1`, the growth is reported as -59.8% (active). `O=C(COc1ccc(NC(=O)Nc2ccc(Cl)c(Cl)c2)cc1)N=Nc1c(O)[nH]c2ccc(Br)cc12` was tested, and the growth was -58.1% (active). `Cn1cc(NC(=O)c2cc(NC(=O)c3ccc(C#Cc4ccccc4)cc3)cn2C)cc1C(=O)NCCCN1CCOCC1` was tested, and the growth was 69.7% (inactive). In the case of `COCOc1cc2oc(C(=O)N[C@@H](Cc3ccccc3)C(O)C(=O)NCc3ccccc3)c(C)c(=O)c2cc1OCOC` (stereo partly drawn), the growth is reported as -11.8% (active). With `Cc1ccc(C(=O)CSc2nc3ccc(C)cc3c(=O)n2-c2ccc(F)cc2)cc1` the growth was 15% (inactive). In the case of `CC(C)c1ccc2c(N)c(C(=O)Nc3ccc(C(F)(F)F)cn3)sc2n1`, the growth is reported as 22.9% (inactive). With `CN(C)CCn1c2ccccc2c2nc3ccc([N+](=O)[O-])cc3nc21` the growth was -21.2% (active). With `COc1cc2c(c(OC)c1OC)C(=O)CC(c1cccc(NC(=O)c3cc(NC(=O)[C@H](CO)NC(=O)OC(C)(C)C)ccc3Cl)c1)O2` (stereo partly drawn) the growth was 33% (inactive). `Cc1cccc(NC(=O)[C@]23CCC(C)(C)CC2C2=CCC4[C@@]5(C)C[C@@H](O)[C@H](O)[C@@](C)(CO)C5CC[C@@]4(C)[C@]2(C)CC3)c1` (stereo partly drawn) was tested, and the growth was -17.8% (active). `CC(=O)Nc1ccc(-n2cnc3ccc(-c4ccc(O)cc4)cc32)cc1` was tested, and the growth was 52.5% (inactive). With `NC(=S)Nc1cccc(NC(N)=S)c1` the growth was 98.1% (inactive). With `O=C(/C=C/c1ccc(O)c(O)c1)NC1CCOC1O` (stereo not drawn) the growth was 120% (inactive). `CCN1C(=O)/C(=N\N=C(/C)c2ccc3c(c2)Nc2ccccc2S3)c2cc(Cl)ccc21` was tested, and the growth was 66.7% (inactive). `S=C(NCCc1ccccc1)Nc1ccc(OCc2nc3ccccc3[nH]2)cc1` was tested, and the growth was 108% (inactive). With `COc1ccc(-c2nc(SC(C)C)nc(NCCc3c[nH]c4ccccc34)c2C#N)cc1` the growth was 40.8% (inactive). In the case of `S=C(Nc1ccccc1)Nc1ccc(OCc2nc3ccccc3[nH]2)cc1`, the growth is reported as 79.9% (inactive). For `CC1(C)CC[C@]2(C(=O)Nc3ccc(Br)cc3)CC[C@]3(C)C(=CCC4[C@@]5(C)C[C@@H](O)[C@H](O)[C@@](C)(CO)C5CC[C@]43C)C2C1` (stereo partly drawn), the growth was -28.6% (active). With `CC12CC[C@@H]3[C@]4(C)COC(c5c(F)cccc5F)O[C@@H]4CC[C@@]3(C)[C@@H]1CC(C1=CCOC1=O)O2` (stereo partly drawn) the growth was 63.6% (inactive). For `Cc1ccc(Cc2cnc(NC(=O)c3ccc(/C=C4\SC(=S)N(C)C4=O)cc3)s2)cc1`, the growth was 52.5% (inactive). `CC(=O)Nc1ccc(-n2cnc3cc(-c4ccc(O)cc4)ccc32)cc1C(F)(F)F` was tested, and the growth was 44.8% (inactive). For `Cn1cc(NC(=O)c2cc(NC(=O)c3ccc(/C=C/c4ccccc4)cc3)cn2C)cc1C(=O)NCCCN1CCOCC1`, the growth was 77.4% (inactive). In the case of `CN(C)CCCNC(=O)c1cc(NC(=O)c2cc(NC(=O)c3ccc(/C=C/c4ccccc4)cc3)cn2C)cn1C`, the growth is reported as 50.3% (inactive). In the case of `CC(=O)OC[C@@]1(C)C2CC[C@]3(C)C(CC=C4C5CC(C)(C)CC[C@]5(C(=O)Nc5ccc(Br)cc5)CC[C@]43C)[C@@]2(C)C[C@@H](OC(C)=O)[C@@H]1OC(C)=O` (stereo partly drawn), the growth is reported as 45.2% (inactive). In the case of `COc1ccc(NC(=O)Cn2c(O)c(N=Nc3ccc(S(N)(=O)=O)cc3)c3ccccc32)cc1`, the growth is reported as 39.8% (inactive).
